Experiment [1] addresses T1, Serine/threonine-protein kinase TBK1 (Homo sapiens) (UniProt Q9UHD2).
T1 sequence (whole entry): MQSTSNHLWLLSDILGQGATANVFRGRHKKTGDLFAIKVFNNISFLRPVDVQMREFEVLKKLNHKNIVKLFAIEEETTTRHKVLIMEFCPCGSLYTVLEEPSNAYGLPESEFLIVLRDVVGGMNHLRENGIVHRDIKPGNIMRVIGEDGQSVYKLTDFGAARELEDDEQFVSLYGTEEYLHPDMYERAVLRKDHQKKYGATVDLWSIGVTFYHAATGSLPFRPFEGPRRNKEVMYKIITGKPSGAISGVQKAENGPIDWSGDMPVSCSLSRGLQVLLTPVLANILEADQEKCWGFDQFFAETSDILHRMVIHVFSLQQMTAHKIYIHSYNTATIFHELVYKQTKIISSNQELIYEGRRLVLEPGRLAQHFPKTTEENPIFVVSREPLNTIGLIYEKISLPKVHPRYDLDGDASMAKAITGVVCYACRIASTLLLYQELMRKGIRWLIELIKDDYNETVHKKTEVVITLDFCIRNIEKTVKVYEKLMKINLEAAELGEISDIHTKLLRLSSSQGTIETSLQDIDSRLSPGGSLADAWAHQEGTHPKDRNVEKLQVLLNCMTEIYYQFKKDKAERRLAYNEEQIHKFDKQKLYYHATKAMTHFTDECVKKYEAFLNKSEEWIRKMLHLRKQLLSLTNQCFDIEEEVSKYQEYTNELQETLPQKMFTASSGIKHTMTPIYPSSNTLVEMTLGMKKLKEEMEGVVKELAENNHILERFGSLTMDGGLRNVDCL
The settings on record: at 10 µM.

Experiment [2] deals with T2, TGF-beta receptor type-1 (Homo sapiens) (UniProt P36897).
T2 sequence (whole entry): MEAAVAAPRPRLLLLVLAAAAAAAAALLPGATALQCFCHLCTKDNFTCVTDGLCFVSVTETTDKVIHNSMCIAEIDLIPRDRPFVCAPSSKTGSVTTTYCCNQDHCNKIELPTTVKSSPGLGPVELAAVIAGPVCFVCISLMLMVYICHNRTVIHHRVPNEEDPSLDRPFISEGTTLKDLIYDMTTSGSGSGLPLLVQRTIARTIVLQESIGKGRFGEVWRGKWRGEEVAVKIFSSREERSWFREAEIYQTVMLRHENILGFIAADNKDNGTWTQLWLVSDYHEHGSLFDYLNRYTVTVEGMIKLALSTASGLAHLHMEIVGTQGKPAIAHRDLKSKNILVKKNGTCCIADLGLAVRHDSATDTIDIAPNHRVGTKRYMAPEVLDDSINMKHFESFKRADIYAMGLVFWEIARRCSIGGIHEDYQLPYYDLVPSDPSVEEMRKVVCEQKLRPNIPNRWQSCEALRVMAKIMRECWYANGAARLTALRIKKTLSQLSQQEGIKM
As to conditions: at 1 µM.

Experiment [3] addresses T2, TGF-beta receptor type-1 (Homo sapiens). As to conditions: at 10 µM.
In experiment [4] the target is Insulin-like growth factor 1 receptor (Homo sapiens) (UniProt P08069). As to conditions: at 1 µM.
For experiment [5] the target is unchanged. As to conditions: at 10 µM.
For experiment [6], the target named is T3, Inhibitor of nuclear factor kappa-B kinase subunit alpha (Homo sapiens) (UniProt O15111).
T3 sequence (whole entry): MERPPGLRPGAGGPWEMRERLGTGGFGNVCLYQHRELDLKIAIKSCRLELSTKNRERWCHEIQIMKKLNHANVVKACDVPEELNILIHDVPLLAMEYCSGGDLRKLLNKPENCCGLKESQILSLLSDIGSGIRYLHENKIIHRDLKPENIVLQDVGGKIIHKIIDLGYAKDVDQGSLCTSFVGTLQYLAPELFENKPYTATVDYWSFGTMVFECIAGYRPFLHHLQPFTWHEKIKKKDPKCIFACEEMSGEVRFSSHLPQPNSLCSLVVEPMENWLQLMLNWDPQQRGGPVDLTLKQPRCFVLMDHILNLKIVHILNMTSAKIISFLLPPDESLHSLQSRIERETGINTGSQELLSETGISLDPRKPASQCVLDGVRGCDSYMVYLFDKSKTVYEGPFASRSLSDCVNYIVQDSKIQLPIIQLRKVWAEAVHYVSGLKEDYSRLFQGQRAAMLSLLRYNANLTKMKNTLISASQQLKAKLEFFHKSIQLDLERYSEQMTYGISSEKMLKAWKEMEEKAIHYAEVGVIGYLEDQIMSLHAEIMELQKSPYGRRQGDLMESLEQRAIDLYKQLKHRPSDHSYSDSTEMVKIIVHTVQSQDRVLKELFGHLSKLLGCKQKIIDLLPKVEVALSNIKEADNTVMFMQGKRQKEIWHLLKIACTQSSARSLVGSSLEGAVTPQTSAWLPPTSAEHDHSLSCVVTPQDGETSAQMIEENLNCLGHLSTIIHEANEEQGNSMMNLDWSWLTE
The settings on record: at 1 µM.

Experiment [7] deals with T3, Inhibitor of nuclear factor kappa-B kinase subunit alpha (Homo sapiens). The settings on record: at 10 µM.
Experiment [8] deals with T4, Inhibitor of nuclear factor kappa-B kinase subunit beta (Homo sapiens) (UniProt O14920).
T4 sequence (whole entry): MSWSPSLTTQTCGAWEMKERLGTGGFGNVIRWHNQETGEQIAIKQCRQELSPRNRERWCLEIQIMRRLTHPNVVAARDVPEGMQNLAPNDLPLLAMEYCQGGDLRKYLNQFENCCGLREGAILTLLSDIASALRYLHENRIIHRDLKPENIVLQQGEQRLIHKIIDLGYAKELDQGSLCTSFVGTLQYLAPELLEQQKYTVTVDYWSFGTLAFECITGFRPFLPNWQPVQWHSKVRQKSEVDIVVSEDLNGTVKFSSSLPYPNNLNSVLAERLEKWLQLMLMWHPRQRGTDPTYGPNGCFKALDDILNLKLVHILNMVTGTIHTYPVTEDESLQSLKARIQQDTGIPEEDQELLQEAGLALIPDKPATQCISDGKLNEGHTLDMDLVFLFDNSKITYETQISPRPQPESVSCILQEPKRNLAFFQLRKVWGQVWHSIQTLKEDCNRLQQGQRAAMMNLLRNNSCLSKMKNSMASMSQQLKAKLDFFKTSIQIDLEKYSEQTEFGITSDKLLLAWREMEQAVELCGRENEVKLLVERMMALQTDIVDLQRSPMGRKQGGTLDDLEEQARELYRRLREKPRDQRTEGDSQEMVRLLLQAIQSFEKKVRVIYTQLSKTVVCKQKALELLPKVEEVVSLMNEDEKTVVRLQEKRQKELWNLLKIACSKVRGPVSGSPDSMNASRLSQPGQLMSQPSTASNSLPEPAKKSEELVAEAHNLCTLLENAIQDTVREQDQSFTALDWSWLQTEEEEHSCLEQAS
The settings on record: at 1 µM.

Experiment [9] has as its target T4, Inhibitor of nuclear factor kappa-B kinase subunit beta (Homo sapiens). The settings on record: at 10 µM.
The target in experiment [10] is Insulin receptor (Homo sapiens) (UniProt P06213). The settings on record: at 1 µM.

The structures appear in SMILES notation.

A word on the residual activity: it is the signal under treatment as a percentage of the control signal.

Chain of Insulin-like growth factor 1 receptor (Homo sapiens) (P08069 31-736 limits assumed): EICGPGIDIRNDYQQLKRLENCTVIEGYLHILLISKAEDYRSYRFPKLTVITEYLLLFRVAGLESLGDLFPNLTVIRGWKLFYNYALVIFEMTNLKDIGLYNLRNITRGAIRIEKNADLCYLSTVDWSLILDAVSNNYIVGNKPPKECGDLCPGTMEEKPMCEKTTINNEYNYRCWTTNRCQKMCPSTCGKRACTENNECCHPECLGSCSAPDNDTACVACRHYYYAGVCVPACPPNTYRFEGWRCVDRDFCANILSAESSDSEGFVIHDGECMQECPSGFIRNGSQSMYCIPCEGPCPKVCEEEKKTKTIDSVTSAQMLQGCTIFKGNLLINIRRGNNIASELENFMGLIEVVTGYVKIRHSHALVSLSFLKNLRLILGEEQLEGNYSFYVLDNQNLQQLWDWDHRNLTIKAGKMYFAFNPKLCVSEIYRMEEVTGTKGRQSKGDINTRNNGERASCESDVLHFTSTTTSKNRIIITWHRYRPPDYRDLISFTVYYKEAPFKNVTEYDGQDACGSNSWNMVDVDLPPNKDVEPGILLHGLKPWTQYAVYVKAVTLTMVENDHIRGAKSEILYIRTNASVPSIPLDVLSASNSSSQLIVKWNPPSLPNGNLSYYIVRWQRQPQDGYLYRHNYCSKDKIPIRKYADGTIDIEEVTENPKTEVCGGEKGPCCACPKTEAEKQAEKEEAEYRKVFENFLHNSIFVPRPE
Chain of Insulin-like growth factor 1 receptor (Homo sapiens) (P08069 741-1367 limits assumed): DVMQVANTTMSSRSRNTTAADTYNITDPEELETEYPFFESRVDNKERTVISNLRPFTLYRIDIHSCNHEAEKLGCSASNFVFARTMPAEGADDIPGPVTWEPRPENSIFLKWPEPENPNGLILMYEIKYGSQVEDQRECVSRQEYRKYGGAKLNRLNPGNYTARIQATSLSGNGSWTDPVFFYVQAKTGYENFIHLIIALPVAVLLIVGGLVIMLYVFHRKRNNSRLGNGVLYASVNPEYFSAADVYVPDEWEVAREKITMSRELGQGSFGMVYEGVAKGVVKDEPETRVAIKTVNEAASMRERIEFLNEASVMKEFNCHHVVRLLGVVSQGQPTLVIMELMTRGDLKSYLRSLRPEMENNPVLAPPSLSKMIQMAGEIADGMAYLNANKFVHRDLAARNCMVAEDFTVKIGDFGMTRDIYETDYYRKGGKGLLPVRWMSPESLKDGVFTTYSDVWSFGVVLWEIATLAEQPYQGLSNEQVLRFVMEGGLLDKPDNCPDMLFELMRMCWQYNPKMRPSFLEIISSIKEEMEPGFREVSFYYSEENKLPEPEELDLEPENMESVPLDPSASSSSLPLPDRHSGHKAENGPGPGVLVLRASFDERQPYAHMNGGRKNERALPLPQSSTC
Chain of Insulin receptor (Homo sapiens) (P06213 28-758 limits assumed): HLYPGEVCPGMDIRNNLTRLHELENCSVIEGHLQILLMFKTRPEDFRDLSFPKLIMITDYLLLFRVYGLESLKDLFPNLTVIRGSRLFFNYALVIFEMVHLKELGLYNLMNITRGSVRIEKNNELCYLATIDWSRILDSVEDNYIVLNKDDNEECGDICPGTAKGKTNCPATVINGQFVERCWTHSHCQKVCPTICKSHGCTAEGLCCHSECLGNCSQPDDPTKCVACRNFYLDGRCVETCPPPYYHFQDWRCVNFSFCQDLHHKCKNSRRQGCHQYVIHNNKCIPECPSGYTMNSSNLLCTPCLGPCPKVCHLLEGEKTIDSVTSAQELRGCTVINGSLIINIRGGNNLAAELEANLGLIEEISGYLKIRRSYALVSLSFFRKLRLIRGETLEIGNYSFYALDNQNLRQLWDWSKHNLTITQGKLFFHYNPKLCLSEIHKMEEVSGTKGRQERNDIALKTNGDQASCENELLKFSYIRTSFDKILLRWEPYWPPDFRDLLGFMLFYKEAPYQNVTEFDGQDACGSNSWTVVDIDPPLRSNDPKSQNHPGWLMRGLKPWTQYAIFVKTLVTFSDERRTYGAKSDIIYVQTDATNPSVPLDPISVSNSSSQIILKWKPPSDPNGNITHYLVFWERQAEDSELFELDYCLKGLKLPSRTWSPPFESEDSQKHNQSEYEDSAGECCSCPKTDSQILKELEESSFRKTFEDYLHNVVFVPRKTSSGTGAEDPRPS
Chain of Insulin receptor (Homo sapiens) (P06213 763-1382 limits assumed): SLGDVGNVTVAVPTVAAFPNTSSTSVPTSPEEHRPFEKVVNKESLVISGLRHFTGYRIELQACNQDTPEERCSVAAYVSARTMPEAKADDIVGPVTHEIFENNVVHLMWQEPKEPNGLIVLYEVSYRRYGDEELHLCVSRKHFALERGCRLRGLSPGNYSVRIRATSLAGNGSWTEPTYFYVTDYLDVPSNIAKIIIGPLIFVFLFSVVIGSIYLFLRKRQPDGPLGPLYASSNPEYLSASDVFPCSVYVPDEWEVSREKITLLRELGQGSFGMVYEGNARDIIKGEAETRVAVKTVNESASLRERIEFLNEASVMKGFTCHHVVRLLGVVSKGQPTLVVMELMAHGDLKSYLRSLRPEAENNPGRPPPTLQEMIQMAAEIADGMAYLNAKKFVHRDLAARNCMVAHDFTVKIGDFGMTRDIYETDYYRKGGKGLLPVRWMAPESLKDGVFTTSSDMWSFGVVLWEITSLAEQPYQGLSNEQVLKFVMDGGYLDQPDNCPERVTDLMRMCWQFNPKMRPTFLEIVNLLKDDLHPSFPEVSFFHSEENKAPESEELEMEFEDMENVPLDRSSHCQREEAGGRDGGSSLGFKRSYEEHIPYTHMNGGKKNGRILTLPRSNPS

Take `O=C1Nc2cc(Br)ccc2/C1=C1/Nc2ccccc2/C1=N\O`: the residual activity in experiment [1] worked out at 15%; in [2] it was 88%; in [3] it was 77%; in [4], 99%; in experiment [5], 101%; in experiment [6], 105%. Further, the residual activity in [7] came out at 100%; in experiment [8], 101%; in [9], 85%; in experiment [10], 75%.

(Values after ChEMBL document CHEMBL2218924, “A broad activity screen in support of a chemogenomic map for kinase signalling research and drug discovery” (Biochem J, 2013).)
